The values below come from the supplement of paper PMC6288085.

± gives the uncertainty stated by the source.

For the assay, the system named is Caenorhabditis elegans N2. Description: food intake (mean delta OD600 / animal over 72 h) with 50 uM loxapine co-treatment (OD600 units per animal); higher = more food eaten (less suppression of loxapine-induced hyperphagia). The note with it: first compound 33 µM, loxapine concentration 50 µM. As to the method: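 C. elegans N2 adults (FUDR-sterilised, day 1) in 96-well plates fed gamma-irradiated bacteria. Each library drug (MedChemExpress FDA-approved library) at 33 uM was combined with loxapine at 50 uM. Food intake was measured as bacterial clearance: the change in OD600 from day 1 to 72 h, normalised per animal (mean over 14-21 wells of about 10-12 worms). Drugs flagged for bacterial lysis or sickness were excluded by the authors.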
As for `FC(F)(F)C(Cl)Br` (centres undefined) [halothane] + CN1CCN(C2=Nc3ccccc3Oc3ccc(Cl)cc32)CC1 [loxapine], the food intake turned out to be 0.0227 ± 0.0031.

As to `Nc1ccc(O)c(C(=O)O)c1` [5-Aminosalicylic acid] + CN1CCN(C2=Nc3ccccc3Oc3ccc(Cl)cc32)CC1 [loxapine], the food intake is 0.0212 ± 0.0048.

Consider `CC[C@H]1OC(=O)C[C@@H](O)[C@H](C)[C@@H](O[C@@H]2O[C@H](C)[C@@H](O[C@H]3C[C@@](C)(O)[C@@H](O)[C@H](C)O3)[C@H](N(C)C)[C@H]2O)[C@@H](CC=O)C[C@@H](C)C(=O)/C=C/C(C)=C/[C@@H]1CO[C@@H]1O[C@H](C)[C@@H](O)[C@@H](OC)[C@H]1OC` [Tylosin (tartrate)] + CN1CCN(C2=Nc3ccccc3Oc3ccc(Cl)cc32)CC1 [loxapine], for which the food intake was determined as 0.021 ± 0.0039.

As to `C#Cc1cccc(Nc2ncnc3cc(OCCOC)c(OCCOC)cc23)c1` [Erlotinib] + CN1CCN(C2=Nc3ccccc3Oc3ccc(Cl)cc32)CC1 [loxapine], the food intake was found to be 0.0212 ± 0.0034.
